# Experimental data: article PMC7862700, “An all-to-all approach to the identification of sequence-specific readers for epigenetic DNA modifications on cytosine”
# Assays:
# Assay in all cases: DAPPL (digital affinity profiling via proximity ligation, sequencing); 10 mM Tris-HCl pH 7.5, 50 mM NaCl, 1 mM DTT, 4% glycerol, room temperature, 30 min; GST-TFs on glutathione beads, 16-mer random dsDNA library, 0.1% formaldehyde crosslink after washing; high values mean tight binding
# Conditions in all cases: protein: recombinant; tags: N-terminal GST; dsDNA, one strand shown
# [1] = biological target: T1, FLI1 (Homo sapiens, UniProt Q01543 1-452)
# T1 sequence: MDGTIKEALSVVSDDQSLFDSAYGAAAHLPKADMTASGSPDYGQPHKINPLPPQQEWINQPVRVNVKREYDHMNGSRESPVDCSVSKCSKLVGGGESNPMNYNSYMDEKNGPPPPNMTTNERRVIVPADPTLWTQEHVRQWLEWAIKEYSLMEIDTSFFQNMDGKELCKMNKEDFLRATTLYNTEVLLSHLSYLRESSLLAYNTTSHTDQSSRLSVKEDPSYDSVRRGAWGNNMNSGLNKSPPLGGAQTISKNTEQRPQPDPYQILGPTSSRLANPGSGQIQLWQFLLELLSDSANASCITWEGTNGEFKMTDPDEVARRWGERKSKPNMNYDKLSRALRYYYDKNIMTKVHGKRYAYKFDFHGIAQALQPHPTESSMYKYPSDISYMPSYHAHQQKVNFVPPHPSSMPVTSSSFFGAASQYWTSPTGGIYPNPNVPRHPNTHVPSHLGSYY
# Outline: (§1)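 Human transcription factors carrying a GST fusion were produced in yeast, bound to glutathione beads, tagged with DNA barcodes and pooled together with a tag-only sample. Each pool was held with 200 nmole of a random double-stranded 16-mer DNA library in Tris/NaCl/DTT/glycerol buffer for 30 min at room temperature, then washed, crosslinked in 0.1% formaldehyde, proximity-ligated with BsaI/T4 ligase (1 h, 37 °C), PCR-amplified and sequenced on an Illumina NextSeq500. Binding signal is the read frequency of each hexamer for a given factor divided by its frequency in the tag-only sample.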
# [2] = biological target: T2, ELK1 (Homo sapiens, UniProt P19419 1-428)
# T2 sequence: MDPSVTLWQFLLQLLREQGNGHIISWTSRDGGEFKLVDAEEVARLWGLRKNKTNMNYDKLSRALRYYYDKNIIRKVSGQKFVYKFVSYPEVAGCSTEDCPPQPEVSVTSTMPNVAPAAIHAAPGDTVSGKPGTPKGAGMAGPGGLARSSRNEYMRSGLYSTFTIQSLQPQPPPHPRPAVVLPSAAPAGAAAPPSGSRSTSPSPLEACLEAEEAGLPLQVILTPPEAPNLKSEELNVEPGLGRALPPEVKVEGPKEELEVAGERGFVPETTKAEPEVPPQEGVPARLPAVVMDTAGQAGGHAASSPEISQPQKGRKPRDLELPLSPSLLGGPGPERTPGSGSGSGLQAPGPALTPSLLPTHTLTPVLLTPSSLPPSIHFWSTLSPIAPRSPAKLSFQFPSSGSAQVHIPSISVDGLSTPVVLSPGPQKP
# Outline: as §1
# [3] = biological target: T3, GABPA (Homo sapiens, UniProt Q06546 1-454)
# T3 sequence: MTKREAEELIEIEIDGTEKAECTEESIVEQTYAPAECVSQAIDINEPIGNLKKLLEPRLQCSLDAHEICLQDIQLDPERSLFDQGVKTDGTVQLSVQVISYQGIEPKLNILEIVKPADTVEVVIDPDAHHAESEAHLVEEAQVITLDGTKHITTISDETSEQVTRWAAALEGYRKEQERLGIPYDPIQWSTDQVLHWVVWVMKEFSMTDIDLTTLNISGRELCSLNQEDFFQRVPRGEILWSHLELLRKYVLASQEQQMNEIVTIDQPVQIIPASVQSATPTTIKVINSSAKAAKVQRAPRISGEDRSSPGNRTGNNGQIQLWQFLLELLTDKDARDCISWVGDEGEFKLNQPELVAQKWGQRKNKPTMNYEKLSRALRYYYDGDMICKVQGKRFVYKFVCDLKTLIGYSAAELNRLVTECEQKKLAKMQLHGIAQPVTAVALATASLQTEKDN
# Outline: as §1
# [4] = biological target: T4, ERG (Homo sapiens, UniProt P11308 1-479)
# T4 sequence: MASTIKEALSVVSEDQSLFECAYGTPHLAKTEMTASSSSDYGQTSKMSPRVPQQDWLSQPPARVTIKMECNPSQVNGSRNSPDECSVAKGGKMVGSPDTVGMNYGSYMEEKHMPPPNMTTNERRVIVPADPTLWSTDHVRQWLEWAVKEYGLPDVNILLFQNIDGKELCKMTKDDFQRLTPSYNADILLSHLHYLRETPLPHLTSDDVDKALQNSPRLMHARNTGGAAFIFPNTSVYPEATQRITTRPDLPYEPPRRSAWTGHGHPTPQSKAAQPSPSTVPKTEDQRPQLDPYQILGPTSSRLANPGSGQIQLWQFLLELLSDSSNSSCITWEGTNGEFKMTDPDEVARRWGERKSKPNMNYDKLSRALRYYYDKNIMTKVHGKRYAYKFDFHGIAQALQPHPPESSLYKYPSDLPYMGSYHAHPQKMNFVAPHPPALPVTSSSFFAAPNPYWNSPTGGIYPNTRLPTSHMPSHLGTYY
# Outline: as §1
# [5] = biological target: ELF1 (Homo sapiens, UniProt P32519 1-619)
# Chain of ELF1 (P32519 whole entry): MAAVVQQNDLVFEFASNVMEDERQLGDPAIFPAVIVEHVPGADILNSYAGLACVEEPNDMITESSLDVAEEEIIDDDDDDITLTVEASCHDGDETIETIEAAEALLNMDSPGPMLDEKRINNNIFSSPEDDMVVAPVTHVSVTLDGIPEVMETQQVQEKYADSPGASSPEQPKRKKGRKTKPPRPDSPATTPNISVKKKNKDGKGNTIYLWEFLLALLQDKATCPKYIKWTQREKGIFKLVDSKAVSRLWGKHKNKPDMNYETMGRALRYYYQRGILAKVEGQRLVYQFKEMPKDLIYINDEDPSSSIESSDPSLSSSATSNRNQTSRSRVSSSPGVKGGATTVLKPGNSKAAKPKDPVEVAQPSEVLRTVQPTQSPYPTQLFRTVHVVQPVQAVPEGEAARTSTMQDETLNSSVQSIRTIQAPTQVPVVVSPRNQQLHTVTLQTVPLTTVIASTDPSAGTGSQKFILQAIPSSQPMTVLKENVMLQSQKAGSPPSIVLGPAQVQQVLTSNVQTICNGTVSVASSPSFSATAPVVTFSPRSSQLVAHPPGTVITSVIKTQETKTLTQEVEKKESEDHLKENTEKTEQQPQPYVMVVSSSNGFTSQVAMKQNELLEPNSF
# Outline: as §1
# [6] = biological target: T5, EHF (Homo sapiens, UniProt Q9NZC4 1-300)
# T5 sequence: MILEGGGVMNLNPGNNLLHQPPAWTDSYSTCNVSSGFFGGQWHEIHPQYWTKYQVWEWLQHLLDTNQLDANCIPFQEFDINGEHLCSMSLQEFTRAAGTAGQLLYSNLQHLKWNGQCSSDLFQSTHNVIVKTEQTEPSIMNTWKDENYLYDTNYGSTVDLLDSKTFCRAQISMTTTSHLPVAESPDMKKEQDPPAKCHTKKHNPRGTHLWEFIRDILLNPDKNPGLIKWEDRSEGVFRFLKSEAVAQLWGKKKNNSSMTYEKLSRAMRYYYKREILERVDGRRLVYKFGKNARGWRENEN
# Outline: as §1
# [7] = biological target: SPIB (Homo sapiens, UniProt Q01892 1-262)
# Chain of SPIB (Q01892 whole entry): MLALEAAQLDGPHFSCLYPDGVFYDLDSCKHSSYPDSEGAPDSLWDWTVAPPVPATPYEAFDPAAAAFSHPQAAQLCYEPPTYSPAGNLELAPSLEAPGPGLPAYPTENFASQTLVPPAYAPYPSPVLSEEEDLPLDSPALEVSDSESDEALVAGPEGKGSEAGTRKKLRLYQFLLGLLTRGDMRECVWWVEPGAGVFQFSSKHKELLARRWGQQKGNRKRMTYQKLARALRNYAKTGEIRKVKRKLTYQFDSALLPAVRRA
# Outline: as §1
# [8] = biological target: T6, ELK3 (Homo sapiens, UniProt P41970 1-407)
# T6 sequence: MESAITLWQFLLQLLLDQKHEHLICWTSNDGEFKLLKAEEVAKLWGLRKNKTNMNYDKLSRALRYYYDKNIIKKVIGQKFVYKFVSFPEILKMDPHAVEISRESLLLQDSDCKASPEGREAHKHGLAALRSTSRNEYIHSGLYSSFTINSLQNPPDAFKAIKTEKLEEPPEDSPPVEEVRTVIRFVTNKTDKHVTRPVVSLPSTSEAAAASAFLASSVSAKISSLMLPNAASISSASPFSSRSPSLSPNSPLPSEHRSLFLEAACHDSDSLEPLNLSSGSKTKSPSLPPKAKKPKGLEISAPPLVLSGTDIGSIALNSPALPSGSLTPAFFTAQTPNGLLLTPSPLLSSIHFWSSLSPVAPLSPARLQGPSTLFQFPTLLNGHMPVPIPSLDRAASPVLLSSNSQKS
# Outline: as §1
# [9] = biological target: T7, FEV (Homo sapiens, UniProt Q99581 1-238)
# T7 sequence: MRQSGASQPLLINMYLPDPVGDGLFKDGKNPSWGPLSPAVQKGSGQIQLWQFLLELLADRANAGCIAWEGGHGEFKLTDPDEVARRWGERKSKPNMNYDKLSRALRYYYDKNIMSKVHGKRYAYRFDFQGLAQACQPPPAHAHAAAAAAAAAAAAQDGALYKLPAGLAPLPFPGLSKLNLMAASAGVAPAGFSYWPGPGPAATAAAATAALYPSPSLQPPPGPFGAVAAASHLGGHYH
# Outline: as §1
# [10] = biological target: ETV5 (Homo sapiens, UniProt P41161 1-510)
# Chain of ETV5 (P41161 whole entry): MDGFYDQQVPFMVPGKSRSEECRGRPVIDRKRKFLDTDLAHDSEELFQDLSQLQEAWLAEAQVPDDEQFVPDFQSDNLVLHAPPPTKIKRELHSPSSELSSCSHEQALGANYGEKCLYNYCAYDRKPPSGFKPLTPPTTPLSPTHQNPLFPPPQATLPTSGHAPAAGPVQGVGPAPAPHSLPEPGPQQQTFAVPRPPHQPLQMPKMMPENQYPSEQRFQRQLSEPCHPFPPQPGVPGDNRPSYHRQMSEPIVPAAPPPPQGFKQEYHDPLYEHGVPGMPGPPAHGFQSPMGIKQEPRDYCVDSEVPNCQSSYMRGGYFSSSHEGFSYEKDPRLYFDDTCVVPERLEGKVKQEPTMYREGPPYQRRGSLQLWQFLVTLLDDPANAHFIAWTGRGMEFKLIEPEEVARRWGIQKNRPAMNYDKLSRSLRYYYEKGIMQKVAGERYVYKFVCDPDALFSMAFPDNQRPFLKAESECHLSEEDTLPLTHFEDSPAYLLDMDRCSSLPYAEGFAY
# Outline: as §1
# [11] = biological target: T8, SPIC (Homo sapiens, UniProt Q8N5J4 1-248)
# T8 sequence: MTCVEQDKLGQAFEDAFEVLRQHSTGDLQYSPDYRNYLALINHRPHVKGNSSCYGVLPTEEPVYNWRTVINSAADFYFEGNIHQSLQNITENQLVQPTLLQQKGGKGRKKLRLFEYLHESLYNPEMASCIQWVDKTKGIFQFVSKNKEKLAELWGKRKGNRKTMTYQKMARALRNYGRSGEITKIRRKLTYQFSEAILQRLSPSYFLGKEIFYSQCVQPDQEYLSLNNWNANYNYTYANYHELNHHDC
# Outline: as §1
# [12] = biological target: ETV1 (Homo sapiens, UniProt P50549 1-477)
# Chain of ETV1 (P50549 whole entry): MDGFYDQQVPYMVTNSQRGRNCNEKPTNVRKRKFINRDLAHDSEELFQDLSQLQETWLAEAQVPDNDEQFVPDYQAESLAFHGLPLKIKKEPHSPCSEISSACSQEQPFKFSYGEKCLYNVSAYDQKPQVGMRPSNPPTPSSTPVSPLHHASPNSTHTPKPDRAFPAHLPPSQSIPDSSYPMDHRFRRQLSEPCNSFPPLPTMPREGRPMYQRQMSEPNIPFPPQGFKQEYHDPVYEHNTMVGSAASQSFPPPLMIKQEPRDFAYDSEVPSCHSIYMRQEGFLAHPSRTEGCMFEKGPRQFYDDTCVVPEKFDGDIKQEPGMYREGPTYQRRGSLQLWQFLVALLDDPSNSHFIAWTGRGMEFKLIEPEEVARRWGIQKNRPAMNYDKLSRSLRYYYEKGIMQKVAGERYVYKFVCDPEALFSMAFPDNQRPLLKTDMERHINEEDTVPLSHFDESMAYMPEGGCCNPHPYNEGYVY
# Outline: as §1
# [13] = biological target: T9, ERF (Homo sapiens, UniProt P50548 1-548)
# T9 sequence: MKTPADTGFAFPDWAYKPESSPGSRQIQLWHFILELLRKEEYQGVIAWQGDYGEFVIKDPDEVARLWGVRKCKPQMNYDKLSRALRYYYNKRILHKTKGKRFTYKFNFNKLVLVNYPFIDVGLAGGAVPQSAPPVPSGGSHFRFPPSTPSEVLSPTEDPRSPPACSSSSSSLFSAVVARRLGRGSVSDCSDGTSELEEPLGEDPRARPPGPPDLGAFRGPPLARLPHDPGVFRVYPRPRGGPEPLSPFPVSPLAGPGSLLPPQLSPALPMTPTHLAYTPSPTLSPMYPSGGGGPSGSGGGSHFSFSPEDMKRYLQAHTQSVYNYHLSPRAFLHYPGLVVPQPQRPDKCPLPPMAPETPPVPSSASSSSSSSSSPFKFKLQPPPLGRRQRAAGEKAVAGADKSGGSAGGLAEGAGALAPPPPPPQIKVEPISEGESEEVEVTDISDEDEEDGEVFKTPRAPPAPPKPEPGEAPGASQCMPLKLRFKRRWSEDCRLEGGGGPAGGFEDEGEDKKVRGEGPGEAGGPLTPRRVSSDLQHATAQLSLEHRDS
# Outline: as §1
# [14] = biological target: T10, ETV3L (Homo sapiens, UniProt Q6ZN32 1-361)
# T10 sequence: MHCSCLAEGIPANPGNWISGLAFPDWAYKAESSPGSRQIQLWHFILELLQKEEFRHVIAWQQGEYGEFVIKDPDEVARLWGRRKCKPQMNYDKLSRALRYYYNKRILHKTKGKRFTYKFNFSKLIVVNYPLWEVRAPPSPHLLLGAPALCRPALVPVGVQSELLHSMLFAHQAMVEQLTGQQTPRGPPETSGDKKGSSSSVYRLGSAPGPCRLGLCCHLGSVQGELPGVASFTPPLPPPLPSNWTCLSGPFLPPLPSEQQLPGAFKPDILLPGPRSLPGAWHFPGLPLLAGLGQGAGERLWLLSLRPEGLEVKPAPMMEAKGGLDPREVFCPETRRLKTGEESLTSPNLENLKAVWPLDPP
# Outline: as §1
# [15] = biological target: T11, ETS2 (Homo sapiens, UniProt P15036 1-469)
# T11 sequence: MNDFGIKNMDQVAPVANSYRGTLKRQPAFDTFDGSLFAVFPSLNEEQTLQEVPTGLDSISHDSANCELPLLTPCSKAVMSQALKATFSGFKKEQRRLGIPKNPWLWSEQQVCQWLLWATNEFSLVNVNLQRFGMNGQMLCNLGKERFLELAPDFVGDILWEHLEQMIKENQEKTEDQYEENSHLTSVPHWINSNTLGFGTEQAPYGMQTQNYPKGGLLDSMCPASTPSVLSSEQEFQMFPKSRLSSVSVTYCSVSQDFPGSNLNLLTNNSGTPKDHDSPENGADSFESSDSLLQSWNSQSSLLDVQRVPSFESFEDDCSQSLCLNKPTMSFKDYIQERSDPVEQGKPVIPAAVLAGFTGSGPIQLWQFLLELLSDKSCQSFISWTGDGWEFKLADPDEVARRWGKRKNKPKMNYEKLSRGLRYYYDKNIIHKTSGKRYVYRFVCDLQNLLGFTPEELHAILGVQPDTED
# Outline: as §1
# [16] = biological target: T12, SPDEF (Homo sapiens, UniProt O95238 1-335)
# T12 sequence: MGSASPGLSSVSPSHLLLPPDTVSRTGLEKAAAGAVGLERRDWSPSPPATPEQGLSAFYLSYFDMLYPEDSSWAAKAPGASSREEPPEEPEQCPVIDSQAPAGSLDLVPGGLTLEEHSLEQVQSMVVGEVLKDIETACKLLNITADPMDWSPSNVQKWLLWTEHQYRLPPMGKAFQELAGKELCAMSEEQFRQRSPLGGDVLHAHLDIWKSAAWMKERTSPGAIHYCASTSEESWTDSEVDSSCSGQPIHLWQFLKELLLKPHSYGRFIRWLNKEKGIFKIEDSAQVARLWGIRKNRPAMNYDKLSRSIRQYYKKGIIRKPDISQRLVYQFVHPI
# Outline: as §1
# [17] = biological target: T13, ETV3 (Homo sapiens, UniProt P41162-2 1-143)
# T13 sequence: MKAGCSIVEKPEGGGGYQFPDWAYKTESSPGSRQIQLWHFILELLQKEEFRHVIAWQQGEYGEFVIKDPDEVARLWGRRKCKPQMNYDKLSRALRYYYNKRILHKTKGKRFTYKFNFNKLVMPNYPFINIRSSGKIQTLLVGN
# Outline: as §1
# [18] = biological target: ETV6 (Homo sapiens, UniProt P41212 1-452)
# Chain of ETV6 (P41212 whole entry): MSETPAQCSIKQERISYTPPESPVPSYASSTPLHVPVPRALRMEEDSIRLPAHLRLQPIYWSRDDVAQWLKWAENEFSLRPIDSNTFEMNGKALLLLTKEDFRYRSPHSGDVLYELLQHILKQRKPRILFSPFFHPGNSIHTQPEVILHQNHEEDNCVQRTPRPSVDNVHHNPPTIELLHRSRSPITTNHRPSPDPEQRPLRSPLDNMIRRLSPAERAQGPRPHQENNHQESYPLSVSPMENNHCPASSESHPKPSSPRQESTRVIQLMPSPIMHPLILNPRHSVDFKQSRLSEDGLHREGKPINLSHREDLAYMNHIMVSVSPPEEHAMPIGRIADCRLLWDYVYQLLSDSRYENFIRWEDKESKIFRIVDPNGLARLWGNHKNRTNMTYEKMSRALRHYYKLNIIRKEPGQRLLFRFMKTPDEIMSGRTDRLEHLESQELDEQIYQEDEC
# Outline: as §1
sequence,measurement,setting,value
CAACCG,binding signal,[1],"1.11 fold enrichment (6-mer frequency, TF over GST control)"
same,binding signal,[2],"1.13 fold enrichment (6-mer frequency, TF over GST control)"
same,binding signal,[3],"1 fold enrichment (6-mer frequency, TF over GST control)"
same,binding signal,[4],"1.11 fold enrichment (6-mer frequency, TF over GST control)"
same,binding signal,[5],"1.03 fold enrichment (6-mer frequency, TF over GST control)"
same,binding signal,[6],"1.06 fold enrichment (6-mer frequency, TF over GST control)"
same,binding signal,[7],"1.15 fold enrichment (6-mer frequency, TF over GST control)"
same,binding signal,[8],"1.2 fold enrichment (6-mer frequency, TF over GST control)"
same,binding signal,[9],"1.28 fold enrichment (6-mer frequency, TF over GST control)"
same,binding signal,[10],"1.03 fold enrichment (6-mer frequency, TF over GST control)"
same,binding signal,[11],"1.02 fold enrichment (6-mer frequency, TF over GST control)"
same,binding signal,[12],"1.06 fold enrichment (6-mer frequency, TF over GST control)"
same,binding signal,[13],"1.03 fold enrichment (6-mer frequency, TF over GST control)"
same,binding signal,[14],"1.09 fold enrichment (6-mer frequency, TF over GST control)"
same,binding signal,[15],"1.11 fold enrichment (6-mer frequency, TF over GST control)"
same,binding signal,[16],"1.15 fold enrichment (6-mer frequency, TF over GST control)"
same,binding signal,[17],"1.08 fold enrichment (6-mer frequency, TF over GST control)"
same,binding signal,[18],"1.13 fold enrichment (6-mer frequency, TF over GST control)"
